Screening data from PubChem BioAssay.
This is a sample that favours compounds with a hit; in the whole collection about 2.8% have one here.
TGFb SMAD3 inh: inhibitors of TGF-b signaling; HepG2 CAGA-GFP TGF-b/SMAD3 reporter, GFP fluorescence, 18 h; TGF-beta stimulated, 500 pg/mL final; Potency, µM (series often up to 46.1 µM), most hits filed as inhibitors; actives 1.2% (n = 410,000); note: nearly all actives have a fitted effect of over 65% in size
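Inhibition of TGF-beta-driven CAGA-GFP reporter expression in HEPG2 cells is measured by cellular GFP fluorescence after 18 h stimulation with 500 pg/mL recombinant TGF-beta in 1% FBS medium at 37 degrees C.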
HTT cytoprotect: cytoprotection in Huntington HTT-Q103 PC12 cell model; PC12 HTT-Q103 induced, cytoprotection, ATP luminescence, 40 h; Potency, µM (top dose mostly 56.4 µM), most hits filed as activators; actives 0.14% (n = 230,000); note: nearly all actives have a fitted effect of over 45% in size
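Rat PC12, Q103 Htt exon1-GFP fusion, ecdysone promoter; tebufenozide inducer 100 nM final; compound titration; qHTS, 1500 cells/well; ATPlite luminescent read.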
HttQ103 aggreg: mutant huntingtin aggregation inhibition; PC12 HttQ103-GFP aggregates, Acumen cytometry, 40 h; Potency, µM (highest dose often 46.1 µM), actives largely listed as inhibitors; actives 1.1% (n = 220,000); AID 1688; note: nearly all actives have a fitted effect of over 60% in size
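Using laser scanning cytometry, GFP-positive aggregates were counted after lysis of PC12 cells induced with 100 nM tebufenozide to express HTT exon 1 Q103–GFP. Compounds were tested in titration.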
ATXN2 expr inh: inhibitors of ATXN2 expression; HEK-293 ATXN2-luciferase reporter, luminescence, 24 h; Potency, µM (top dose mostly 57 µM), hits mostly inhibitors; actives 0.72% (n = 360,000); AID 1745845; note: nearly all actives have a fitted effect of over 55% in size
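qHTS (up to 57 uM final) was run with 24 h compound exposure of reporter cells at 37 °C. Each well was multiplexed: SteadyGlo luminescence measured ATXN2-luciferase expression after a fluorogenic Gly-Phe-AFC viability readout (25 uM final).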
S2 tox: cell viability loss in ATXN counter-screen; S2 cells (HEK-293 line with an ATXN2-luciferase reporter) viability, CellTiter-Fluor protease fluorescence, 24 h; Potency, µM (highest dose often 56.7 µM), most hits filed as cytotoxic; actives 0.49% (n = 400,000); note: nearly all actives have a fitted effect of over 40% in size
HepG2 viability: counter-screen for TGF-b inhibitors: cytotoxicity in HepG2 cells; HepG2 CAGA-GFP viability, ATP luminescence, 18 h; Potency, µM (series often up to 46.1 µM), most hits filed as cytotoxic; actives 0.76% (n = 410,000)
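CellTiter-Glo luminescence gave cytotoxicity after 18 hours at 37 degrees C. The cells were HepG2 CAGA-GFP in 1% FBS DMEM, stimulated with 500 pg/mL TGF-beta after compound addition. %Activity was normalised to no-cell wells (complete cell-killing) and DMSO (no toxicity), and curves were fitted and classified.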
A number is an active result; [ ] = dose if it differs, or a comment. Calls come from the whole dose curve; as a rule, active = well fitted curve in the direction sought with a large enough effect; inconclusive = small, poorly fitted or top-dose-only effect, or another doubt; inactive = no such curve, though single readings can be large; an effect the other way counts as inactive or inconclusive.

For CCN(c1ccccc1)S(=O)(=O)c1ccc2[nH]cc(C(=O)NC3CCCCC3)c(=O)c2c1 the results were TGFb SMAD3 inh 7.94µM, ATXN2 expr inh inconclusive, S2 tox inconclusive and HepG2 viability inactive.
O=C(/C=C/c1cccnc1)c1ccc(NC(=O)c2cccc(Br)c2)cc1 was read as TGFb SMAD3 inh inactive, HTT cytoprotect inactive, HttQ103 aggreg inactive, ATXN2 expr inh inactive, S2 tox inactive and HepG2 viability inactive.
For COC(=O)CSc1cccc2c1C(=O)CC2c1ccccc1 (stereo not drawn) the results were TGFb SMAD3 inh inactive, S2 tox inactive and HepG2 viability inactive.
COCc1c(C(=O)N2CCN(C3CCCC3)CC2)cnn1-c1nccc(-c2cccs2)n1 was read as S2 tox inactive.
Cc1nnc(N/N=C\c2ccc(-c3ccccc3[N+](=O)[O-])o2)n1N was read as TGFb SMAD3 inh 8.9µM, HTT cytoprotect inactive[10 µM], HttQ103 aggreg inactive, ATXN2 expr inh inactive, S2 tox inactive and HepG2 viability inactive.
COc1ccc2c(c1)C[C@]1(C)c3ccccc3C(=O)N(Cc3ccccc3)[C@H]21 was read as TGFb SMAD3 inh 11µM, ATXN2 expr inh inconclusive, S2 tox inconclusive and HepG2 viability inactive.
Screening CCn1c(C(=O)NCc2ccccc2Br)cc2oc3ccccc3c21 returned TGFb SMAD3 inh inactive, ATXN2 expr inh inactive, S2 tox inactive and HepG2 viability 13µM.
Screening CS(=O)(=O)c1ncc(Cl)c(C(=O)N(Cc2ccc(Cl)cc2)Cc2ccco2)n1 returned TGFb SMAD3 inh 5µM, ATXN2 expr inh 5.6µM and HepG2 viability 3.2µM.
`Cc1ccc(O)c(C(CC(=O)NC(C)C)c2ccccc2)c1` (stereo not drawn) gave TGFb SMAD3 inh inconclusive, HTT cytoprotect inactive, HttQ103 aggreg inactive, ATXN2 expr inh inactive, S2 tox inactive and HepG2 viability inactive.
c1ccc2c(C(c3c[nH]c4ccccc34)c3c[nH]c4ccccc34)c[nH]c2c1 was read as TGFb SMAD3 inh inconclusive and HepG2 viability inactive.
`CCc1cccc(NS(=O)(=O)c2ccc3c(c2)CC(C)N3C(=O)C2CC2)c1` (stereo not drawn) gave TGFb SMAD3 inh 7.1µM, ATXN2 expr inh inactive, S2 tox inconclusive and HepG2 viability inactive.
`CCOC(=O)c1ccc(N2C(=O)c3n[nH]c(-c4ccco4)c3C2c2ccc(C)cc2)cc1` (stereo not drawn) gave TGFb SMAD3 inh inconclusive, ATXN2 expr inh inconclusive, S2 tox 28µM and HepG2 viability 16µM.
`CC(=O)Nc1ccc(C(=O)OCc2ccc(Cl)cc2)cc1` gave TGFb SMAD3 inh inconclusive, HTT cytoprotect inactive, HttQ103 aggreg inactive, ATXN2 expr inh inactive, S2 tox inactive and HepG2 viability inactive.
For CCc1ccc(OCC(=O)N(Cc2cccs2)c2ccc(Cl)cc2)cc1 the results were TGFb SMAD3 inh 16µM, ATXN2 expr inh inactive, S2 tox inconclusive and HepG2 viability inactive.
`COc1ccccc1N1CCN(C(=O)c2oc3ccc(F)cc3c2C)CC1` gave TGFb SMAD3 inh inactive, HTT cytoprotect inactive[10 µM], HttQ103 aggreg 11µM, ATXN2 expr inh inactive, S2 tox inactive and HepG2 viability inactive.
Screening Nc1nc2cc(S(=O)(=O)NC3=NCCCCC3)ccc2s1 returned TGFb SMAD3 inh inactive, HTT cytoprotect inactive[10 µM], HttQ103 aggreg inactive[9.22 µM], S2 tox inactive and HepG2 viability inactive.
For COc1ccc(CCC(C)NCc2ccc(F)cc2)cc1 (stereo not drawn) the results were TGFb SMAD3 inh inactive and HepG2 viability inactive.
CC1=NN(C(N)=S)C(=O)C1N=Nc1cccc(C)c1 (stereo not drawn) was read as TGFb SMAD3 inh 1.8µM, HTT cytoprotect inactive[10 µM], HttQ103 aggreg inactive[9.22 µM], S2 tox inactive and HepG2 viability inactive.
Screening OC[C@@H]1O[C@](CO)(O[C@H]2O[C@H](CO)[C@@H](O)[C@H](O)[C@H]2O)[C@H](O)[C@H]1O returned HTT cytoprotect inactive and HttQ103 aggreg inactive.
Cc1cc(Br)cc(/C=N/NC(=O)c2ccc3c(c2)OCO3)c1O was read as TGFb SMAD3 inh 5.6µM, S2 tox inconclusive and HepG2 viability 1.8µM.
